Pf growth 48h: inhibits P. falciparum growth in the first generation, 48 h; P. falciparum luciferase growth in erythrocytes, 48 h; Potency, µM (top dose mostly 28.7 µM), for the others: top-dose activity change, negative = inhibition, most hits filed as inhibitors; AID 504832; 310,000 compounds, 5.9% hits; also: potency is read from the fitted curve at half-maximal effect; % is scaled to controls: 0 for no effect and ±100 for the full control effect
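Erythrocytes infected with P. falciparum carrying an integrated firefly luciferase reporter (2% hematocrit, 0.1% parasitemia final) were exposed to compounds in RPMI 1640 with 0.5% Albumax at 37 C, 5% CO2. Growth inhibition was scored as reduced luminescence.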
Pf growth 96h: P. falciparum growth inhibition at 96 hour, primary screen for plastid delayed-death inhibitors | P. falciparum luciferase reporter growth, 96 h | Potency, µM (series often up to 28.7 µM), for inactives: at the top dose activity change, negative = inhibition, actives largely listed as inhibitors | 320,000 compounds, 6.9% hits | AID 504834; also: potency is read from the fitted curve at half-maximal effect; % is scaled to controls: 0 for no effect and ±100 for the full control effect
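P. falciparum expressing integrated firefly luciferase grown in erythrocytes (2% hematocrit, 0.05% parasitemia final) with compounds for 96 hours at 37 C, 5% CO2. Growth inhibition read as loss of luminescence after adding luciferase detection reagent.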
Cycloheximide cs: counter-screen hit for Shiga toxin inhibitors, cycloheximide | cell reporter, cycloheximide protein synthesis inhibition counterscreen | max response, % | 300,000 compounds, 12% hits | AID 2314; in the data active = max response mostly above about 13%, no sharp cut-off; inactive = mostly below about 14%; also: read at 38.3 µM for the half of the compounds with a filed dose; 0% is about no effect
Marburg entry inh: blocks Marburg virus binding to or entry into cells; Potency, µM (doses to about 37.8 µM), for inactives: at the highest dose activity change, negative = inhibition, hits mostly inhibitors; 300,000 compounds, 1.8% hits; Marburg virus pseudotyped entry inhibition, cell reporter; calls by dose curve; tested in HEK293 cells; also: potency is read from the fitted curve at half-maximal effect; % is scaled to controls: 0 for no effect and ±100 for the full control effect
Shiga toxin inh: inhibitors of Shiga toxin in Vero cells. inhibition, % at 38.7 µM. 290,000 compounds, 9.2% hits. Vero cells, Shiga toxin protein synthesis inhibition reporter. AID 2315; in the data active = inhibition mostly above about 28%, no sharp cut-off; inactive = mostly below about 43%; also: 0% is about no effect
LASV entry inh: inhibitors of Lassa virus binding or cell entry | Lassa virus pseudotype entry inhibition, cell reporter | Potency, µM (highest dose often 37.9 µM), for inactives: at the highest dose activity change, negative = inhibition, usual class: inhibitors | 300,000 compounds, 1.2% hits; calls by dose curve; tested in HEK293 cells; also: potency is read from the fitted curve at half-maximal effect; % is scaled to controls: 0 for no effect and ±100 for the full control effect; nearly all actives have a fitted effect of over 50% in size
* marks the source's active call; other numbers are inactive results; ? = inconclusive; nt = no result given; + = active, no number; ! = not active in a repeat; [ ] = remark or other dose. A selection: hits, their analogues and other compounds. The true share with any hit is near 19%. Unless noted, calls follow the shape of the dose curve; as a rule, active = well fitted inhibition curve with a large enough effect; inconclusive = small, poorly fitted or top-dose-only effect, or another doubt; inactive = no such curve, though single readings can be large or run the other way.

SMILES	Pf growth 48h	Pf growth 96h	Cycloheximide cs	Marburg entry inh	Shiga toxin inh	LASV entry inh
Cc1ccc(C)c(N2CCN(C(=O)C3CCCN(S(=O)(=O)c4cccc5nonc45)C3)CC2)c1 (configuration not stated)	nt	nt	nt	-9.1%[46.1 µM]	nt	15.6%[46.1 µM]
COc1ccccc1C(=O)NCCC(=O)NCC(c1ccco1)N1CCCC1 (configuration not stated)	-26.6%	11.7µM*	nt	1.7%	nt	14.7%
O=C(CCN1C(=O)c2ccccc2C1=O)OCN1C(=O)c2ccccc2C1=O	nt	-9.0%	9.3	1.2%	7.1	-1.3%
CCc1ccc(C2=NNC(=Nc3c(C)n(C)n(-c4ccccc4)c3=O)SC2)cc1	14.0%	14.8%	13.2	0.0%[14.2 µM]	40.1	-1.6%
O=C(c1ncc[nH]1)c1cccs1	78.0%	37.6%	28.8*	-0.4%[46.1 µM]	23.7	?
CC(C)n1c(NCc2nc3ccccc3n2C)nc2ccccc21	?	nt	0.7	-5.7%	-0.1	16.8%
O=C(c1ccccc1)[C@H]1[C@H](c2ccccc2)[C@@]2(N=C(c3ccccc3)OC2=O)C2c3ccccc3C=NN21 (some centres not stated)	-27.7%	?	35.0*	-4.2%	55.1*	nt
Cc1ccc2cc(C#N)c(N3CCCN(S(=O)(=O)c4ccc(F)cc4)CC3)nc2c1	?	-15.3%	-3.3	?	6.6	-1.1%
COc1ccccc1CN=C1Nc2ccccc2CS1	130.4%	160.7%	29.9*	?	81.8*	13.4%
O=C(Nc1nnc(-c2ccc(F)cc2)s1)c1ccco1	75.2%	?	8.7	10.0%[46.1 µM]	33.8	4.5%[46.1 µM]
Cc1ccc(OCC(=O)O/N=C(\N)c2ccccn2)cc1C	220.9%	85.3%	50.8*	4.2%[14.2 µM]	94.8*	?
CCOc1ccc2oc(C(=O)N3CCN(c4ccccn4)CC3)c(C)c2c1	-15.1%	13.1µM*	12.8	2.1%	-1.7	0.9%
CCOC(=O)c1cc(-c2ccc(C#N)cc2)nc2c1c(C)nn2CCC#N	?	nt	-0.9	3.9%	-13.4	-0.8%
Cc1cccc(CN(C)C)c1OC(=O)N(C)C	19.4%	5.86µM*	6.7	8.1%	-15.1	8.3%
COC(=O)c1cc(COC(=O)COc2ccc(C)c(C)c2)oc1C	19.0%	36.6%	7.5	0.0%[46.1 µM]	-4.3	5.0%[46.1 µM]
CN(C)S(=O)(=O)Oc1cccc(C(=O)Nc2ccccc2Cl)c1	65.5%	15.7%	40.6*	31.2%	92.9*	-10.8%
COc1ccc(OCC(=O)Nc2cc(OC)ccc2N2CCCCC2)cc1	11.7µM*	41.7%	-2.5	?	3.4	0.0%
CC[C@]1(c2ccccc2OC)ON(c2ccccc2C(F)(F)F)C1=O	0.522µM*	0.415µM*	nt	nt	nt	nt
COC(=O)Oc1nsnc1N1CCOCC1	20.4%	?	-1.7	-2.9%	-1.7	4.1%
CCCCCCSc1ccc([C@H]2N[C@@](Cc3ccccc3)(C(=O)OC)[C@H]3C(=O)N(C)C(=O)[C@@H]23)cc1	0.294µM*	?	nt	nt	nt	nt
CC1Cc2ccccc2N1C(=O)COc1ccc2c(c1)OCO2 (configuration not stated)	12.9%	-2.8%	34.2*	?	74.3*	?
c1ccc(-c2cn3nc(-c4ccccc4)cnc3n2)cc1	278.5%	187.6%	49.2*	-4.1%	+	?
O=C(NCC(c1ccco1)N1CCCCC1)c1ccc(S(=O)(=O)Nc2ccccc2)cc1 (configuration not stated)	-20.3%	?	nt	?	nt	?
Cc1cc2oc(=O)cc(-c3cc4ccccc4o3)c2cc1O	7.38µM*	2.62µM*	30.1	nt	14.1	nt
O=C(O)c1ccc(N2C(=O)/C(=C\c3ccccc3)N=C2c2ccccc2)cc1	81.0%	-2.1%	-0.8	-7.8%[46.1 µM]	-6.0	-1.8%[46.1 µM]
Cc1c(C(=O)NCC(C)C)sc2nc(-c3ccc(F)cc3)cn12	41.2%	28.7%	20.6*	nt	23.1	nt
CC/C(=N\OC(=O)c1ccc(OC(C)C)cc1)c1ccc(C)cc1	nt	14.7µM*	0.4	?	18.0	?
O=C(N/N=C/c1ccc(Br)s1)c1cccc([N+](=O)[O-])c1	2.94µM*	4.15µM*	-3.2	?	6.3	-15.0%

Screening results deposited in PubChem BioAssay by National Center for Advancing Translational Sciences (NCATS).
